Inconclusive results are not listed. Activity calls are given as the source filed them. Unless noted, calls follow the shape of the dose curve; as a rule, active = well fitted curve in the direction sought with a large enough effect in the repeat runs; inconclusive = weak or mixed curves; inactive = no such curve, though single readings can be large; an effect the other way counts as inactive or inconclusive.
Experiments:
[1] = target: Progesterone receptor (Homo sapiens) (UniProt P06401); assay: qHTS assay to identify small molecule agonists of the progesterone receptor (PR) signaling pathway (AID 1346784; calls by dose curve; also: nearly all actives have a fitted effect of over 30% in size; also: potency is read from the fitted curve at half-maximal effect)
Method in brief: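 The screen uses PR-UAS-bla HEK 293T cells in charcoal-stripped serum (2%). Compounds are applied for 16 hr at 37C after a 6 hr pre-incubation, and reporter activity is detected with a FRET beta-lactamase substrate after 2 hr at room temperature.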

[2] = target: Progesterone receptor (Homo sapiens) (UniProt P06401); assay: qHTS assay to identify small molecule antagonists of the progesterone receptor (PR) signaling pathway (AID 1346795; active = well fitted inhibition curve with a large enough effect in the signal ratio in the repeat runs, not every such curve was filed as active; the % refers to the signal ratio; also: potency is read from the fitted curve at half-maximal effect)
Method in brief: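 After 6 hr plating at 37C in 2% stripped-serum medium, PR-UAS-bla HEK293T cells got compounds, then 1 nM R5020. Sixteen hours later, LiveBLAzer substrate was applied for 2 hr at room temperature and fluorescence was recorded.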

[3] = qHTS assay to identify small molecule antagonists of the progesterone receptor (PR) signaling pathway - cell viability counter screen (AID 1346798); also: nearly all actives have a fitted effect of over 50% in size; also: potency is read from the fitted curve at half-maximal effect
Method in brief: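 Viability was determined by ATP-based luminescence (CellTiter-Glo) in PR-UAS-bla HEK293T cells cultured in 2% charcoal-stripped serum and incubated 16 hr with compounds under R5020 stimulation.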

[4] = qHTS assay to identify small molecule agonists of the progesterone receptor (PR) signaling pathway - cell viability counter screen (AID 1346799; calls by dose curve; also: nearly all actives have a fitted effect of over 45% in size; also: potency is read from the fitted curve at half-maximal effect)
Method in brief: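 Viability was scored by ATP luminescence (CellTiter-Glo, 30 min, room temperature) in the same wells used for the reporter readout, after 16 hr compound exposure of PR-UAS-bla HEK293T cells.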

[5] = qHTS assay to identify small molecule antagonists of the TGF-beta/Smad signaling pathway - cell viability counter screen (AID 1346824); also: nearly all actives have a fitted effect of over 50% in size
Method in brief: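 Cytotoxicity counter-screen run in the same wells as the beta-lactamase Smad reporter read: CellTiter-Glo luminescence after 30 min at room temperature. HEK 293T SBE-bla cells had 5 hr compound exposure at 37 C with TGF-beta1 (0.25 ng/mL stock).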

[6] = qHTS assay to identify small molecule agonists of the TGF-beta/Smad signaling pathway - cell viability counter screen (AID 1346829); also: top concentration of the series differs between compounds; nearly all actives have a fitted effect of over 45% in size
Method in brief: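 Compound-treated SBE-bla HEK 293T cells (5 hr, 37 C) were assessed for viability with CellTiter-Glo in parallel with the reporter read.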

[7] = qHTS assay to identify small molecule agonists of the TGF-beta/Smad signaling pathway (AID 1346859; active = well fitted activation curve with a large enough effect in the signal ratio in the repeat runs, not every such curve was filed as active; the % refers to the signal ratio; also: series mostly up to about 77 µM)
Method in brief: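 Dual-wavelength fluorescence (460/530 nm emission) quantified beta-lactamase expression under the Smad binding element in HEK 293T cells following 5 hr compound treatment at 37 C.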

[8] = target: Thyrotropin-releasing hormone receptor (Homo sapiens) (UniProt P34981); assay: qHTS assay to identify small molecule antagonists of the thyrotropin-releasing hormone receptor (TRHR) signaling pathway (AID 1346877; active = well fitted inhibition curve with a large enough effect in the repeat runs, not every such curve was filed as active; also: series mostly up to about 51 µM)
Method in brief: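 HEK293/TRHR cells, 18 h, 37 °C; Ca2+ dye 2 h; cpd 5 min RT; TRH 1 nM final; fluorescence read 3 min, 1 s intervals; 15 concs, triplicate.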

[9] = target: Thyrotropin-releasing hormone receptor (Homo sapiens) (UniProt P34981); assay: qHTS assay to identify small molecule agonists of the thyrotropin-releasing hormone receptor (TRHR) signaling pathway (AID 1346891; calls by dose curve;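 also: HEK293 cells expressing TRHR with calcium dye readout; series mostly up to about 58 µM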)
Method in brief: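 Kinetic fluorescence (3 min, 1 s intervals) reported intracellular calcium after compound transfer onto TRHR-Hek293 cells pre-loaded with dye for 2 h at 37 °C.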

[10] = Human pregnane X receptor (PXR) small molecule agonists, qHTS cell viability counter screen (AID 1346977); also: nearly all actives have a fitted effect of over 50% in size; also: potency is read from the fitted curve at half-maximal effect
Method in brief: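 HepG2 cells stably carrying the PXR-Luc reporter are cultured with 5% charcoal-stripped FBS and treated with compounds for 24hr. CellTiter-Fluor is added at 23hr and fluorescence is read after 1hr.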

Measured: Potency

Progesterone receptor (Homo sapiens), sequence (P06401 whole entry, looked up): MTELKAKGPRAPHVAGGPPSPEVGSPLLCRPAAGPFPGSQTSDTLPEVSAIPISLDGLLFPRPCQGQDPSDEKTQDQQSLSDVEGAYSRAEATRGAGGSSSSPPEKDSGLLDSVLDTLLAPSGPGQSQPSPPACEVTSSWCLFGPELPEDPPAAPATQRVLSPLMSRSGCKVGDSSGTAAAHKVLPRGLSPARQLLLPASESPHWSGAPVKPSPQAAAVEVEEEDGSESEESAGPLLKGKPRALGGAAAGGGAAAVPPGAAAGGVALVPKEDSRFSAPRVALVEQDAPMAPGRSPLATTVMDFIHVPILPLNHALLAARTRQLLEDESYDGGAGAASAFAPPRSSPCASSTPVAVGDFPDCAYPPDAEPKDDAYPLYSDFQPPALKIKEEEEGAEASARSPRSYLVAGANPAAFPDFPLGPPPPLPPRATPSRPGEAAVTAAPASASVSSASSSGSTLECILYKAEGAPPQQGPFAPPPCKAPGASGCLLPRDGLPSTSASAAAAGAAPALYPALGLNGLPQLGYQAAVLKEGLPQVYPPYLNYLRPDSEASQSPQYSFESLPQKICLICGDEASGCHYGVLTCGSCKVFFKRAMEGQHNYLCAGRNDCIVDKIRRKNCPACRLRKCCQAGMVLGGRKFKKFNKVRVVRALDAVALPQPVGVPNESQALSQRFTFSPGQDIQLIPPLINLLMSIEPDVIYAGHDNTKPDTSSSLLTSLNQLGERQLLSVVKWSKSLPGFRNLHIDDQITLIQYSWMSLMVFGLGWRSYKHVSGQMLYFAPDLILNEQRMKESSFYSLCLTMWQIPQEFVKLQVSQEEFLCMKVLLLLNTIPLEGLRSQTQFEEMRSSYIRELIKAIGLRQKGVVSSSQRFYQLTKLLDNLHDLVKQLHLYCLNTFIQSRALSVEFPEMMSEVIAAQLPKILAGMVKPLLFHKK
Thyrotropin-releasing hormone receptor (Homo sapiens), sequence (P34981 whole entry, looked up): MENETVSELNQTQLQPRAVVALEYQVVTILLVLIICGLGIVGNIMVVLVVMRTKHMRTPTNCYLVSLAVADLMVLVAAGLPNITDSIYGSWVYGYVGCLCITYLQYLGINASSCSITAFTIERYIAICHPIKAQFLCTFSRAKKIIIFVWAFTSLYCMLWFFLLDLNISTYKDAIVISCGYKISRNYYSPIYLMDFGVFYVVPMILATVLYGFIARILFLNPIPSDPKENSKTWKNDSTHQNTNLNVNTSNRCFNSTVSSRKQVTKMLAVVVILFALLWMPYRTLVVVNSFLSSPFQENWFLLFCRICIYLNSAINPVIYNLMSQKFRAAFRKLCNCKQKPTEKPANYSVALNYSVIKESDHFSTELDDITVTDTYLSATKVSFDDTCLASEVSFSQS

CC(C)CCCCCOC(=O)c1ccccc1C(=O)OCCCCCC(C)C
not listed: [10]
inactive: all other assays above

NC(=O)c1ccc(N)nc1
active: [3] 17.2 µM | [4] 21.7 µM
not listed: [9]
inactive: all other assays above

C=CCOC(N)=O
inactive: all assays above

C=CC(=O)N(C)C
inactive: all assays above

CC(C)C(=O)Cl
inactive: all assays above

CC(=O)c1cc(C(C)(C)C)cc2c1CCC2(C)C
inactive: all assays above

c1ccc2c(c1)OCC(C1=NCCN1)O2 (stereo not given)
active: [2] 21.1 µM | [10] 26.6 µM
inactive: all other assays above

CCS(=O)(=O)c1cccnc1S(=O)(=O)NC(=O)Nc1nc(OC)cc(OC)n1
inactive: all assays above

C=COCCCl
inactive: all assays above

CC(=O)OC1(c2ccccc2)CCN(CCc2ccccc2)CC1
not listed: [10]
inactive: all other assays above

c1ccc(Nc2ccc3ccccc3c2)cc1
active: [2] 17.2 µM
inactive: all other assays above

CC(O)C#N (stereo not given)
inactive: all assays above

COc1ccc(OC)c(CC(C)N)c1 (stereo not given)
inactive: all assays above

CCCCCCCCCBr
inactive: all assays above

COP(=O)(CCC(=O)NCO)OC
inactive: all assays above

CCc1cc(C)cc(CC)c1-c1c(OC(=O)C(C)(C)C)n2n(c1=O)CCOCC2
not listed: [10]
inactive: all other assays above

CN(C)CCc1c[nH]c2ccc(O)cc12
active: [2] 53.2 µM | [3] 42.3 µM
not listed: [10]
inactive: all other assays above

Clc1ccc(Oc2ccccc2)cc1
inactive: all assays above

CCOP(=S)(OCC)SCCS(=O)(=O)CC
active: [2] 48.6 µM
inactive: all other assays above

CCCCCCCCCCCCCN1CC(C)OC(C)C1 (stereo not given)
inactive: all assays above

C1CCC2CCCCC2C1 (stereo not given)
inactive: all assays above

NNC(=O)c1ccccc1
inactive: all assays above

CCN
inactive: all assays above

N#Cc1ccc(O)cc1
inactive: all assays above

CC(C)CC(C)N (stereo not given)
inactive: all assays above

Fc1cccc(Cl)c1CCl
inactive: all assays above

N#C/C=C/C#N
active: [2] 45.3 µM
inactive: all other assays above

O=[N+]([O-])c1cc(Cl)ccc1Cl
inactive: all assays above

CC(C)(C)OO
inactive: all assays above

COS(=O)(=O)c1ccc(C)cc1
inactive: all assays above

Nc1ccccc1C(=O)Oc1ccc2ccccc2c1
active: [2] 30.6 µM
inactive: all other assays above

O=C/C(Cl)=C(/Cl)C(=O)O
not listed: [9]
inactive: all other assays above

ClC(Cl)=C(Cl)Cl
inactive: all assays above

N#CC(Cl)Cl
active: [1] 5.3 µM
inactive: all other assays above

COC[C@H](C)N(C(=O)CCl)c1c(C)csc1C
inactive: all assays above

Cc1cccc(OP(=O)(Oc2cccc(C)c2)Oc2cccc(C)c2)c1
active: [2] 43.3 µM
inactive: all other assays above

O=C1NCN(c2ccccc2)C12CCN(CC1COc3ccccc3O1)CC2 (stereo not given)
inactive: all assays above

Cl/C=C\CCl
not listed: [8] | [9]
inactive: all other assays above

N#Cc1ccccc1Cl
not listed: [6]
inactive: all other assays above

N#CCc1ccc(Cl)cc1
not listed: [6]
inactive: all other assays above

Clc1ccc(-c2ccccc2)cc1
not listed: [6]
inactive: all other assays above

CC(Cl)CN(C)C (stereo not given)
not listed: [5] | [9]
inactive: all other assays above

SCc1ccco1
not listed: [9]
inactive: all other assays above

FC(F)(F)c1cccc(C2=CCN(CCc3ccc4ccccc4c3)CC2)c1
not listed: [6]
inactive: all other assays above

Cc1cc(Cl)ccc1O[C@H](C)C(=O)O
inactive: [1] | [2] | [3] | [5] | [6] | [10]

N#CCCO
not listed: [6]
inactive: all other assays above

Reference: PubChem BioAssay (Tox21)
